Assay results taken from PubChem BioAssay (EPA / NIEHS).
Active and inactive are the calls of the source. The calls were made as follows: active = hit-call score of the fitted dose curve at least 0.9, where 1 is the maximum; inactive = score below 0.9.

Read-out: E-selectin (Homo sapiens) (UniProt P16581)
Experiment: BSK_IMphg_ESelectin: BioMAP Diversity Plus: IMphg Assay for Eselectin Biomarker Activity (AID 2284291)
Settings: primary human endothelial cells with macrophages
Protocol: BSK_IMphg is a cell-based, multiplexed-readout assay that uses venular endothelial cells and macrophages, a human vascular primary cell, with measurements taken at 24 hours after chemical dosing in a microplate: 96-well plate.BSK_IMphg_ESelectin is an assay component measured in the BSK_IMphg assay. It measures E-selectin antibody related to regulation of gene expression using ELISA technology.Data from the assay component BSK_IMphg_ESelectin was analyzed at the endpoint, BSK_IMphg_ESelectin, in the positive analysis fitting direction relative to DMSO as the negative control and baseline of activity. Using a type of binding reporter, gain or loss-of-signal activity can be used to understand protein changes. To generalize the intended target to other relatable targets, this assay endpoint is annotated to the 'cell adhesion molecules' intended target family, where the subfamily is 'selectins'.
The levels of cell surface (or secreted, indicated by the prefix "s") biomarker endpoints were measured by ELISA. Overt cytotoxicity to cells in confluent adherent cultures (all systems other than the BT system) was assessed by measuring total protein levels using sulforhodamine B (SRB) staining in parallel cultures at the time of biomarker measurements, indicated as SRB endpoints. For proliferation assays for adherent cell types, individual cell types are cultured at sub-confluence and relative cell numbers quantified by SRB staining at time points optimized for each system (48 h: 3C and CASM3C systems; 72 h: BT and HDF3CGF systems; 96 h: SAg system). SRB was performed by staining cells with 0.1% SRB after fixation with 10% TCA and reading wells at 560 nm.Viability and proliferation of PBMC (T cells) was quantified by Alamar Blue reduction for the SAg and BT systems. For PBMC viability (referred to as PBMC Cytotoxicity within the assay endpoint names), cells were plated (75,000/well in a 96-well plate) and then chemical samples added for 1 h before addition of activators, SEB and TSST-1 (20 ng/mL final concentration each). Cells were incubated for 90 h. Then, Alamar Blue (20 uL/well) (Invitrogen, Cat DAL1100) was added for 6 h, and the plates were read with a fluorescence microplate reader at 546/580 nm (excitation/emission). For PBMC proliferation, cells were plated and activated as above but incubated for only 16 h prior to addition of Alamar Blue. Plates were read after 6 h.

Chain of E-selectin (Homo sapiens) (P16581 whole entry, looked up): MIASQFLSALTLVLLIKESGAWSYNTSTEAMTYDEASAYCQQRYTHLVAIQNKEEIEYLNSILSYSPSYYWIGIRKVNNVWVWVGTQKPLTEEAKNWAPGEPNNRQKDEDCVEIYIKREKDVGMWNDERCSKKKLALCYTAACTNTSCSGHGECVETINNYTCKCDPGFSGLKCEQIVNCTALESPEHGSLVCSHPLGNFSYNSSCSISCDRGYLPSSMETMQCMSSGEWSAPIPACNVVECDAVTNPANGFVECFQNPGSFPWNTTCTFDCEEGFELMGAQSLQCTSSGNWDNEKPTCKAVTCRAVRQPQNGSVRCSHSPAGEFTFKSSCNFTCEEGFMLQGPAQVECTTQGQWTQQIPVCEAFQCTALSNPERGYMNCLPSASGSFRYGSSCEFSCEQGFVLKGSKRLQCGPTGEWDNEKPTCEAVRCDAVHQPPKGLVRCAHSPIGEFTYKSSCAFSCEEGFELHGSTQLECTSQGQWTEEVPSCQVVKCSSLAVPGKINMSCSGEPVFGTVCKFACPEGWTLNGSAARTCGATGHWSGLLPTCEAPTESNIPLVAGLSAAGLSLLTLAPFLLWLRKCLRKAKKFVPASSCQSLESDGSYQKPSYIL

| Compound | outcome |
| --- | --- |
| FC(F)C(F)(F)COCC1CO1 (stereo not given) | inactive |
| FC(F)=C(F)C(F)(F)C(F)(F)C(F)(F)C(F)(F)C(F)(F)C(F)(F)F | inactive |
| OCCC(F)(F)C(F)(F)C(F)(F)C(F)(F)F | inactive |
| FC(F)(F)COC(OCC(F)(F)F)OCC(F)(F)F | inactive |
| C[Si](C)(C)C(F)(F)C(F)(F)C(F)(F)F | inactive |
| NCC(F)(F)C(F)(F)C(F)(F)C(F)(F)F | inactive |
| O=S(=O)(O)CCC(F)(F)C(F)(F)C(F)(F)C(F)(F)C(F)(F)C(F)(F)F | inactive |
| FC(F)(F)C(F)(F)C(F)(F)C(F)(F)C(F)(F)C(F)(F)I | inactive |
| O=C(Cl)C(F)(F)C(F)(F)C(F)(F)C(=O)Cl | inactive |
| OC(O)(C(F)C(O)(O)C(F)(F)F)C(F)(F)F | inactive |
